Test results reported in PubChem BioAssay (EPA / NIEHS).
Activity calls are given as the source filed them. The calls were made as follows: active = hit-call score of the fitted dose curve at least 0.9, where 1 is the maximum; inactive = score below 0.9.

The compounds below were run on ABC Transporter (ABCB11), ABCB11 (gene 8647) (assay: LTEA_HepaRG_ABCB11: Life Technologies and Expression Analysis (LTEA) Assay for ABC Transporter (ABCB11) using HepaRG (AID 2283463)). Settings: mRNA level, 48 h; actives raise or lower the signal.
Description: LTEA_HepaRG is a cell based, multiplexed-readout assay that uses HepaRG, a human liver cell line, with measurements taken at 48 hours after chemical dosing on a 96-well plate.LTEA_HepaRG_ABCB11 is one of 102 assay component(s) measured in the LTEA HepaRG cell culture assay. It is a marker of Steatosis/NR mediated transport.Data from the assay component LTEA_HepaRG_ABCB11 was analyzed into 1 endpoint. This assay endpoint, LTEA_HepaRG_ABCB11, was analyzed with bidirectional fitting relative to DMSO as the negative control and baseline of activity. Using a type of inducible reporter, measures of mRNA induction for gain or loss-of-signal activity can be used to understand regulation of transcription factor activity. To generalize the intended target to other relatable targets, this assay endpoint is annotated to the transporter intended target family, where the subfamily is ABC transporter.
A total of 1060 chemcials from the ToxCast library were tested in eight-point concentration-response experiments. Cell culture and cytotoxicity assays were conducted at Thermo Fisher Scientific's Custom Services facility (Madison, WI). A single lot of human HepaRG cells (Thermo Fisher Scientific, Frederick, MD) was used for the cell culture experiments. 96-well format collagen type I coated plates of human HepaRG cells were prepared using established methods. Briefly, cryopreserved HepaRG cells were thawed, plated at a density of approximately 100,000 cells/well in HepaRG Thaw, Plate, and General Purpose media (HPRG770, Thermo Fisher Scientific), and incubated for 48 hours. 0.5% DMSO was selected as vehicle control to balance the requisite need of DMSO in HepaRG cultures to maintain differentiation (for example, baseline metabolism, proportions of hepatocytes vs. cholangiocytes), while enabling further hepatic receptor pathway activation (for example, PXR and CAR) in response to chemical exposure. 48 hours after plating, the culture medium was replaced with HepaRG Serum-Free Incudtion Media. Cells were exposed to each test chemical in duplicate and maintained in CO2 incubators for another 48 hours. Chemical plates were thawed to room temperature and 200x concentrations of treatment groups were prepared. 8-point conentration-reponse curves were made with the highest exposure at 100 uM, followed by half-log dilutions, all in 0.5% DMSO. Each test plate contained variouse controls, induction positive controls (1mM phenobarbital), cytotoxicity positive controls ([…] aflatoxin B1), vehicle controls (0.5% DMSO), and total lysis controls (0.5% DMSO). Cell morphology images were taken using an Essen IncuCyte FLR automated microscope, with six 96-well plates imaged in about 24 minutes. Images were captured and exported and JPEG files. Spent culture media was transfered to black-well plates for the LDH assay, and remaining media was sorted at -80 C for later use. Cells were treated with RLT buffer and frozen until shipped for gene expression analysis. Total RNA was isolated from the cell suspension in 75 uL of Buffer RLT (Qiagen, Germantown, MD 20874) by Quintiles/Expression Analysis (Durham, NC) using a custom isolation procedure. Total RNA from each plate well was transferred to a preamplification plate. Fluidigm's 96.96 Dynamic ArrayTM (Fluidigm, Amsterdam, the Netherlands) technology was used for gene expression analyses by quantitative reverse transcription polymerase chain reaction (qRT-PCR, performed by Quintiles/Expression Analysis, Durham, NC)89. Standard TaqManTM Assays (Applied Biosystems/ThermoFisher Scientific, Foster City, CA) were used to assess the expression of 93 genes selected based on their selectivity and sensitivity to important hepatic receptors known to be modulated by environmental chemicals; importance in human hepatocyte functionality; and hepatotoxicity. […]

Row | SMILES | outcome
1 | CCOP(=S)(OCC)SCSCC | inactive
2 | CCN(CC)c1ccccc1 | inactive
3 | CCOS(=O)(=O)OCC | inactive
4 | c1cc2c3c(cccc3c1)CC2 | inactive
5 | CCNc1nc(Cl)nc(NC(C)(C)C)n1 | inactive
6 | CCCN(CCC)c1c([N+](=O)[O-])cc(C(C)C)cc1[N+](=O)[O-] | inactive
7 | CC(C)(C)OOC(C)(C)C | inactive
8 | OCC1CO1 (stereo not given) | inactive
9 | COCCOCCO | inactive
10 | CCCCN(CCCC)N=O | inactive
11 | O=P1(N(CCCl)CCCl)NCCCO1 (stereo not given) | inactive
12 | O=C(O)C1C(C(=O)O)C2(Cl)C(Cl)=C(Cl)C1(Cl)C2(Cl)Cl (stereo not given) | inactive
13 | [N-]=[N+]=[N-] | inactive
14 | c1ccc2c(c1)Nc1ccccc1S2 | inactive
15 | CCOc1ccc(C(C)(C)COCc2cccc(Oc3ccccc3)c2)cc1 | inactive
16 | Nc1cc2c3c(c1)C(c1ccccc1)=N[C@@H](NC(=O)c1cccnc1)C(=O)N3CC2 | inactive
17 | CCOP(=S)(Oc1ccc([N+](=O)[O-])cc1)c1ccccc1 (stereo not given) | inactive
18 | CC(Cc1ccc(OCC(=O)O)cc1)NCC(O)c1csc(C(F)(F)F)n1 (stereo not given) | inactive
19 | CCCCCCCc1ccc(O)cc1 | inactive
20 | Nc1ccc(Cl)cc1 | inactive

Row | SMILES | outcome
21 | O=[N+]([O-])c1ccccc1 | inactive
22 | O=C(O)C(Cl)Cl | inactive
23 | c1nc[nH]n1 | inactive
24 | Cc1ccc(N)cc1N | inactive
25 | ClC1=C(Cl)C2(Cl)C3C(Cl)C(Cl)CC3C1(Cl)C2(Cl)Cl (stereo not given) | inactive
26 | CCC(C)(C)c1ccc(O)cc1 | inactive
27 | O=[N+]([O-])c1ccc(Cl)c(Cl)c1 | inactive
28 | Cc1cccc(N)c1 | inactive
29 | CC(Cl)(Cl)C(=O)O | inactive
30 | CCCCN(CCCC)SN(C)C(=O)Oc1cccc2c1OC(C)(C)C2 | inactive
31 | Nc1ccc2ccccc2c1 | inactive
32 | CCOC(=O)c1ccccc1C(=O)OCC | inactive
33 | ClC(Cl)c1ccccc1 | inactive
34 | CN(C)C(=O)Cl | inactive
35 | Cc1ccc([N+](=O)[O-])cc1C | inactive
36 | CCC1(c2ccccc2)C(=O)N=C(O)NC1=O (stereo not given) | inactive
37 | O=P(Oc1ccccc1)(Oc1ccccc1)Oc1ccccc1 | inactive
38 | CCCCc1ccccc1 | inactive
39 | ClC(Cl)(Cl)c1ccccc1 | inactive
40 | c1ccc(OP(Oc2ccccc2)Oc2ccccc2)cc1 | inactive
